High-throughput results from PubChem BioAssay.
The full list was thinned out, with hits kept by preference.
Methyltransferases – Primary Screen for Target Class Profiling of Small Molecule Inhibitors of Methyltransferases; hit rate 3.9% among 25,000; calls only at 40 µM; purified enzyme, MTase-Glo SAH luminescence; stronger effect = lower value; AID 1745853, 2022; call rule not given here
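Each enzyme was reacted with SAM and its substrate, with compounds tested once at 40 uM; SAH formed was read by MTase-Glo luminescence.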
* hit, by the source's call. % is set by controls: 0 for no effect and ±100 for the full control effect.

How did COc1ccc(C2c3cccn3-c3ccccc3CN2C(=O)Nc2cccc(Cl)c2C)cc1OC (stereo unspecified) do in these assays?
Methyltransferases: inactive

What do the screens show for `CCOc1ccccc1NC(=O)N1Cc2ccccc2-n2cccc2C1C(C)C` (stereo unspecified)?
Methyltransferases: inactive

Results for COc1cccc(NC(=O)N2Cc3ccccc3-n3cccc3C2c2ccc(F)cc2)c1 (stereo unspecified) ?
Methyltransferases: inactive

What do the screens show for `COc1ccc(CNC(=O)/C=C/c2ccc3[nH]cc(CCN(C)C)c3c2)cc1`?
Methyltransferases: active

Results for CCOc1ccc(C2c3cccn3-c3ccccc3CN2C(=O)Nc2ccc(C)c(F)c2)cc1 (stereo unspecified) ?
Methyltransferases: inactive

Results for CCOc1ccc(NC(=O)N2Cc3ccccc3-n3cccc3C2C)cc1 (stereo unspecified) ?
Methyltransferases: inactive

How did CC(N)Cc1c[nH]c2ccccc12 (stereo unspecified) do in these assays?
Methyltransferases: inactive

How did CC(C)c1cccc(C(C)C)c1O do in these assays?
Methyltransferases: inactive

How did O=C(Nc1ccccc1)N1Cc2ccccc2-n2cccc2C1c1ccccc1 (stereo unspecified) do in these assays?
Methyltransferases: inactive

What do the screens show for `CCC1c2cccn2-c2ccccc2CN1C(=O)Nc1cccc2c1CCCC2` (stereo unspecified)?
Methyltransferases: inactive

How did CCC1c2cccn2-c2ccccc2CN1C(=O)NCc1ccccc1 (stereo unspecified) do in these assays?
Methyltransferases: inactive

What do the screens show for `CN1CCc2cc(O)cc3c2[C@H]1Cc1ccc(O)c(O)c1-3`?
Methyltransferases: active

What do the screens show for `O=C(NC1CCCC1)N1Cc2ccccc2-n2cccc2C1c1ccccc1Cl` (stereo unspecified)?
Methyltransferases: inactive

What do the screens show for `CCOc1ccc(C2c3cccn3-c3ccccc3CN2C(=O)Nc2cc(C)cc(C)c2)cc1` (stereo unspecified)?
Methyltransferases: inactive

What do the screens show for `COc1ccc(C)cc1NC(=O)N1Cc2ccccc2-n2cccc2C1C` (stereo unspecified)?
Methyltransferases: inactive

Results for Cn1nc(-c2cccs2)cc1[C@H]1CN2CC[C@H]1C[C@@H]2CNC(=O)C1CCCCC1 ?
Methyltransferases: inactive

What do the screens show for `Cc1[nH]c2ccc(Cl)cc2c1CCN(C)C`?
Methyltransferases: active

What do the screens show for `CCOc1ccc(NC(=O)N2Cc3ccccc3-n3cccc3C2C(C)C)cc1` (stereo unspecified)?
Methyltransferases: inactive

Results for NCCc1c[nH]c2ccccc12 ?
Methyltransferases: active

How did O=C(Nc1cc(F)ccc1F)N1Cc2ccccc2-n2cccc2C1c1cccs1 (stereo unspecified) do in these assays?
Methyltransferases: inactive

How did CCOCCCNC(=O)N1Cc2ccccc2-n2cccc2C1CC (stereo unspecified) do in these assays?
Methyltransferases: inactive

What do the screens show for `CCOc1ccc(C2c3cccn3-c3ccccc3CN2C(=O)Nc2ccc(F)cc2)cc1` (stereo unspecified)?
Methyltransferases: inactive

Results for CC1CCCC(O)CC(=O)Cc2cc(O)cc(O)c2C(=O)O1 (stereo unspecified) ?
Methyltransferases: inactive

Results for Cn1nc(-c2ccc3ccccc3c2)cc1[C@H]1CN2CC[C@H]1C[C@@H]2CNC(=O)c1ccco1 ?
Methyltransferases: inactive

How did COc1ccc(C2c3cccn3-c3ccccc3CN2C(=O)NCc2ccc(C)cc2)cc1 (stereo unspecified) do in these assays?
Methyltransferases: inactive

What do the screens show for `COc1ccc(OC)c(NC(=O)N2Cc3ccccc3-n3cccc3C2c2cccs2)c1` (stereo unspecified)?
Methyltransferases: inactive

What do the screens show for `COc1ccc(C)cc1NC(=O)N1Cc2ccccc2-n2cccc2C1c1ccc(F)cc1` (stereo unspecified)?
Methyltransferases: inactive

Results for Cc1ccc(C2c3cccn3-c3ccccc3CN2C(=O)NC2CCCC2)cc1 (stereo unspecified) ?
Methyltransferases: inactive

Results for COc1cc(O)c2c(c1)CCC[C@@H](O)[C@H](O)C(=O)/C=C\C[C@H](C)OC2=O ?
Methyltransferases: inactive

Results for COc1ccccc1-c1cc([C@H]2CN3CC[C@H]2C[C@@H]3CNS(=O)(=O)c2ccccc2)n(C)n1 ?
Methyltransferases: inactive

Results for CN(C)c1ccc(C2c3cccn3-c3ccccc3CN2C(=O)Nc2ccccc2F)cc1 (stereo unspecified) ?
Methyltransferases: inactive

What do the screens show for `Cc1o[nH]c(=O)c1CC(N)C(=O)O` (stereo unspecified)?
Methyltransferases: inactive

Results for FC(F)(F)CN1C2CCC1CN(c1nnc(Cl)c3ccccc13)C2 ?
Methyltransferases: inactive

Results for CCOc1ccc(NC(=O)N2Cc3ccccc3-n3cccc3C2c2ccc(OCC)cc2)cc1 (stereo unspecified) ?
Methyltransferases: inactive

What do the screens show for `CCc1ccc(C2c3cccn3-c3ccccc3CN2C(=O)Nc2ccc(Br)cc2)cc1` (stereo unspecified)?
Methyltransferases: inactive

What do the screens show for `Clc1ccc([C@]23CNC[C@H]2C3)cc1Cl`?
Methyltransferases: active

How did NNC(=O)c1ccc(O)cc1 do in these assays?
Methyltransferases: inactive

Results for COc1ccc(C2c3cccn3-c3ccccc3CN2C(=O)NCc2ccccc2)cc1OC (stereo unspecified) ?
Methyltransferases: inactive

Results for Cc1cccc(C2c3cccn3-c3ccccc3CN2C(=O)Nc2ccc(F)cc2)c1 (stereo unspecified) ?
Methyltransferases: inactive

How did O=C1Nc2ccc3ncsc3c2/C1=C/c1cnc[nH]1 do in these assays?
Methyltransferases: active

Results for COc1ccccc1NC(=O)N1Cc2ccccc2-n2cccc2C1c1ccccc1 (stereo unspecified) ?
Methyltransferases: inactive

How did CC1CCN(CC2CCCCCN2C(=O)Cc2ccccc2)CC1 (stereo unspecified) do in these assays?
Methyltransferases: inactive

How did O=c1ccc2[nH]cc(C3=CCNCC3)c2[nH]1 do in these assays?
Methyltransferases: active

Results for COc1cccc(CNC(=O)N2Cc3ccccc3-n3cccc3C2c2ccc(F)cc2)c1 (stereo unspecified) ?
Methyltransferases: inactive

How did NCCc1ccc(O)cc1 do in these assays?
Methyltransferases: active

Results for C[C@H]1CCCC(=O)CCC/C=C/c2cc(O)cc(O)c2C(=O)O1 ?
Methyltransferases: active

How did COc1ccc(C2c3cccn3-c3ccccc3CN2C(=O)Nc2cccc(C)c2C)cc1 (stereo unspecified) do in these assays?
Methyltransferases: inactive

What do the screens show for `CCOC(=O)CNC(=O)N1Cc2ccccc2-n2cccc2C1c1ccc(OC)cc1` (stereo unspecified)?
Methyltransferases: inactive

Results for CCc1ccc(NC(=O)N2Cc3ccccc3-n3cccc3C2c2cccs2)cc1 (stereo unspecified) ?
Methyltransferases: inactive
